Results filed as inconclusive are left out. Activity calls are given as the source filed them. Calls come from the whole dose curve; as a rule, active = well fitted curve in the direction sought with a large enough effect; inconclusive = small, poorly fitted or top-dose-only effect, or another doubt; inactive = no such curve, though single readings can be large; an effect the other way counts as inactive or inconclusive.

A short description of assay [1]: Quantitative High-Throughput drug screen in 47 multiple myeloma cell lines against the NCATS MIPE library collection: JIM3_ECACC cell viability assay (AID 1918963; note: nearly all actives have a fitted effect of over 35% in size). The essentials:
(§1)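 Viability readout: CellTiter-Glo luminescence following 5 min room-temperature incubation with reagent. Prior exposure: 48 h, 37C, humidified 5% CO2, 500 cells per well.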

Assay [2] is described as follows: Quantitative High-Throughput drug screen in 47 multiple myeloma cell lines against the NCATS MIPE library collection: JIM1_ECACC cell viability assay (AID 1918964). The essentials:
(§2)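 Luminescent ATP measurement with CellTiter-Glo gives viability, scaled between DMSO-only wells (100%) and media-only wells (0%). Cells, 500 per well, faced library compounds for 48 hours at 37C.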

A short description of assay [3]: Quantitative High-Throughput drug screen in 47 multiple myeloma cell lines against the NCATS MIPE library collection: Karpas25_ECACC cell viability assay (AID 1918968; note: nearly all actives have a fitted effect of over 35% in size). The essentials:
as §2

A short description of assay [4]: Quantitative High-Throughput drug screen in 47 multiple myeloma cell lines against the NCATS MIPE library collection: KMS12BM_JCRB cell viability assay (AID 1918971). Note: nearly all actives have a fitted effect of over 35% in size. The essentials: (§3)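 Myeloma cell lines, 500 cells per well, exposed to MIPE 4.0 library compounds for 48 h at 37C, 5% CO2. Viability from ATP by CellTiter-Glo luminescence; normalised to DMSO (100%) and media-only (0%) wells.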

Assay [5] is described as follows: Quantitative High-Throughput drug screen in 47 multiple myeloma cell lines against the NCATS MIPE library collection: KMS12PE_JCRB cell viability assay (AID 1918972). Note: nearly all actives have a fitted effect of over 30% in size. The essentials: (§4)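 Approved and investigational drugs from MIPE 4.0 were added by pin tool to 500 cells per well. After 48 hours at 37C, ATP-based CellTiter-Glo luminescence indicated remaining viability.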

A short description of assay [6]: Quantitative High-Throughput drug screen in 47 multiple myeloma cell lines against the NCATS MIPE library collection: KMS20_JCRB cell viability assay (AID 1918973). Note: nearly all actives have a fitted effect of over 45% in size. The essentials: as §2
Assay [7] in a line: Quantitative High-Throughput drug screen in 47 multiple myeloma cell lines against the NCATS MIPE library collection: KMS26_JCRB cell viability assay (AID 1918975). Note: nearly all actives have a fitted effect of over 45% in size. The essentials: as §3
The nature of assay [8]: Quantitative High-Throughput drug screen in 47 multiple myeloma cell lines against the NCATS MIPE library collection: MMM1_PLB cell viability assay (AID 1918976). Note: nearly all actives have a fitted effect of over 35% in size. The essentials: (§5)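 MIPE 4.0 approved/investigational drugs; 500 cells/well; 48 h 37 °C humidified 5% CO2; CTG luminescence readout; DMSO = 100%, media = 0% viability.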
Assay [9] in a line: Quantitative High-Throughput drug screen in 47 multiple myeloma cell lines against the NCATS MIPE library collection: MM1S_ATCC cell viability assay (AID 1918980). Note: nearly all actives have a fitted effect of over 45% in size. The essentials: as §5
Assay [10] in a line: Quantitative High-Throughput drug screen in 47 multiple myeloma cell lines against the NCATS MIPE library collection: KMS21BM_JCRB cell viability assay (AID 1918974). Conditions: ATP luminescence, 48 h; viability: at 45.8 µM (top of the series) unless noted. The essentials: as §2
The nature of assay [11]: Quantitative High-Throughput drug screen in 47 multiple myeloma cell lines against the NCATS MIPE library collection: NCIH929_DSMZ cell viability assay (AID 1918978). Note: nearly all actives have a fitted effect of over 35% in size. The essentials: as §5
The nature of assay [12]: Quantitative High-Throughput drug screen in 47 multiple myeloma cell lines against the NCATS MIPE library collection: OCIMY1_PLB cell viability assay (AID 1918979). Note: nearly all actives have a fitted effect of over 35% in size. The essentials: as §5
Assay [13] is described as follows: Quantitative High-Throughput drug screen in 47 multiple myeloma cell lines against the NCATS MIPE library collection: MOLP8_DSMZ cell viability assay (AID 1918977). Note: nearly all actives have a fitted effect of over 45% in size. The essentials:
as §5

The nature of assay [14]: Quantitative High-Throughput drug screen in 47 multiple myeloma cell lines against the NCATS MIPE library collection: KHM11_PLB cell viability assay (AID 1918962). Note: nearly all actives have a fitted effect of over 35% in size. The essentials:
as §1

Assay [15] is described as follows: Quantitative High-Throughput drug screen in 47 multiple myeloma cell lines against the NCATS MIPE library collection: INA6_PLB cell viability assay (AID 1918965; note: nearly all actives have a fitted effect of over 55% in size). The essentials:
as §4

The nature of assay [16]: Quantitative High-Throughput drug screen in 47 multiple myeloma cell lines against the NCATS MIPE library collection: JJN3_DSMZ cell viability assay (AID 1918966; note: nearly all actives have a fitted effect of over 50% in size). The essentials:
as §2

Assay [17] can be described thus: Quantitative High-Throughput drug screen in 47 multiple myeloma cell lines against the NCATS MIPE library collection: H1112_PLB cell viability assay (AID 1918967; note: nearly all actives have a fitted effect of over 30% in size). The essentials: as §2
Assay [18] can be described thus: Quantitative High-Throughput drug screen in 47 multiple myeloma cell lines against the NCATS MIPE library collection: KMS27_JCRB cell viability assay (AID 1918970). Note: nearly all actives have a fitted effect of over 30% in size. The essentials:
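ATP-based viability (CellTiter-Glo luminescence) is measured in cells treated 48 h with approved and investigational drugs at 37 °C. Controls are DMSO-only wells for full viability and media-only wells for none.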
Potency is the fitted concentration of half-maximal effect.

As for `Cc1cccc(C=NNc2cc(N3CCOCC3)nc(OCCc3ccccn3)n2)c1`, the Potency in assay [1] was 2.35 µM (active); in [2] it was 0.935 µM (active); in [3], 13.2 µM (active); in assay [4] it was 14.8 µM (active); in assay [5], 0.332 µM (active); in assay [6], 6.62 µM (active). In addition, the results for the Potency in [7], in assay [8] and in assay [9] were 0.118 µM (active), 16.6 µM (active) and 16.6 µM (active), respectively.

On to `O=C1CCC[C@@H]2[C@H]3CCC[N+]4([O-])CCC[C@@H](CN12)[C@@H]34` (stereo not given in full), for which the Potency result in assay [1], in assay [3], in [11] and in assay [12] was “inactive” throughout. Moreover, the viability in assay [10] was 154% (active).

On to `Cc1c(Cn2c(C)nc3c(C(=O)O)cc(N4CCOCC4)cc32)cccc1C(F)(F)F`, for which the Potency in assay [1] is 9.35 µM (active); in assay [6], 0.0935 µM (active); in assay [9] it was 0.0662 µM (active). For the same compound, the Potency result in [5], in [13] and in [12] was “inactive” throughout.

As to `Nc1cccc(-c2cc3c(Oc4cccc(O)c4)ncnc3[nH]2)c1`, the Potency in [14] was 16.6 µM (active); in [1] it was 16.6 µM (active); in assay [15], 8.33 µM (active); in assay [3], 18.7 µM (active); in [4] it was 20.9 µM (active); in [6], 18.7 µM (active). The figures for the Potency in assay [11] and in assay [9] were 23.5 µM (active) and 3.32 µM (active), respectively. The Potency entry in [5] and in [12] was “inactive” in each case.

Turning to `CCCCN1CCC(CNC(=O)c2c3n(c4ccccc24)CCCO3)CC1`, the Potency in assay [14] is 11.8 µM (active); in assay [1], 18.7 µM (active); in assay [15], 16.6 µM (active); in assay [16], 2.09 µM (active); in [3] it was 8.33 µM (active); in [4] it was 10.5 µM (active). Also, the Potency in assay [6] was 13.2 µM (active); in assay [8], 5.26 µM (active); in assay [11], 4.69 µM (active); in assay [9], 3.72 µM (active).

Turning to `O=C(O)C1(Cc2cccc(Nc3nccs3)n2)CCC(Oc2cccc(Cl)c2F)CC1` (stereo not given), the Potency was 0.264 µM (active) in assay [14]; 0.935 µM (active) in assay [1]; 0.235 µM (active) in [15]; 1.32 µM (active) in [4]; 0.0235 µM (active) in assay [10]; 0.332 µM (active) in assay [9]. For the same compound, the Potency result in [16], in [11] and in assay [12] was “inactive” in each case.

Take `Cc1cn(-c2cc(NC(=O)c3ccc(C)c(Nc4nccc(-c5cccnc5)n4)c3)cc(C(F)(F)F)c2)cn1`: the Potency result in assay [14], in [1], in assay [17], in [3] and in assay [5] was “inactive” throughout. For the same compound, the Potency in assay [16] was 18.7 µM (active); in [4], 20.9 µM (active); in assay [8] it was 11.8 µM (active); in assay [13], 20.9 µM (active); in assay [12], 26.4 µM (active).

For `Cn1c(=O)n(-c2ccc(C(C)(C)C#N)cc2)c2c3cc(-c4cnc5ccccc5c4)ccc3ncc21`, the Potency in assay [1] is 0.132 µM (active); in [2], 0.0209 µM (active); in assay [16], 0.148 µM (active); in assay [3], 0.0105 µM (active); in [4] it was 0.0132 µM (active); in assay [5], 0.0526 µM (active). Besides, the Potency in assay [6] was 0.372 µM (active); in assay [7], 0.209 µM (active); in [8], 0.209 µM (active); in assay [13], 0.0166 µM (active); in assay [12], 0.0662 µM (active); in assay [9] it was 0.296 µM (active).

For `CCCCCN(CCC12CC3CC(CC(C3)C1)C2)C(=O)NCCCc1ccncc1`, the Potency in assay [1] was 20.9 µM (active); in assay [17] it was 18.7 µM (active); in assay [18], 4.18 µM (active); in [4] it was 26.4 µM (active); in assay [5] it was 4.69 µM (active); in [6], 18.7 µM (active). Further, the Potency in assay [7] was 20.9 µM (active); in assay [8], 20.9 µM (active); in assay [11], 18.7 µM (active); in [9] it was 18.7 µM (active). The Potency entry in [12] is “inactive”.

Consider `COc1c(N2C[C@@H]3CCCN[C@H]3C2)c(F)cc2c(=O)c(C(=O)O)cn(C3CC3)c12`, for which the Potency entry in assay [17], in assay [5], in assay [6], in [8] and in [11] was “inactive” in each case. Also, the Potency in assay [18] is 18.7 µM (active); in assay [4], 14.8 µM (active).

For the compound `C=CC(=O)Nc1cc2c(Nc3ccc(F)c(Cl)c3)ncnc2cc1OCCCN1CCOCC1`, the Potency entry in assay [14] is “inactive”. The Potency is 0.833 µM (active) in assay [15]; 16.6 µM (active) in assay [16]; 4.69 µM (active) in assay [17]; 2.64 µM (active) in assay [3]; 14.8 µM (active) in assay [4]; 0.526 µM (active) in assay [6]. Further, the Potency in [7] is 5.26 µM (active); in assay [8], 18.7 µM (active); in assay [13], 8.33 µM (active); in assay [11], 2.64 µM (active); in [12] it was 23.5 µM (active); in [9], 18.7 µM (active).

`COc1ccc(CC2SC(=O)NC2=O)cc1C(=O)NCc1ccc(C(F)(F)F)cc1` (stereo not given): the Potency entry in [14], in [1], in assay [16], in [18], in [4] and in assay [13] was “inactive” each time. For the same compound, in assay [11], the Potency result was “inactive”. Besides, in [3], the Potency was 5.9 µM (active).

Turning to `CCOC(=O)C1=C(C)NC2=C(C(=O)CC(C)(C)C2)C1c1ccc(-c2ccccc2)cc1` (stereo not given), the Potency is 26.4 µM (active) in assay [15]; 18.7 µM (active) in [16]; 20.9 µM (active) in assay [3]; 23.5 µM (active) in [4]; 23.5 µM (active) in [8]; 16.6 µM (active) in [13]. The Potency in [11] is 20.9 µM (active); in assay [9] it was 23.5 µM (active).

Consider `c1ccc2c(CCNc3ccc(Nc4ccncc4)cc3)c[nH]c2c1`, for which the Potency in assay [1] is 16.6 µM (active); in assay [15], 23.5 µM (active); in [16], 20.9 µM (active); in assay [17], 18.7 µM (active); in assay [3], 20.9 µM (active); in assay [18], 4.18 µM (active). The Potency in assay [4] was 13.2 µM (active); in [5], 5.26 µM (active); in [6], 10.5 µM (active); in assay [11], 20.9 µM (active); in assay [9], 2.96 µM (active). The Potency result in assay [12] is “inactive”.

Broadly, the viability is a read-out of living cells in per cent, often relative to untreated cells.

The values are drawn from PubChem BioAssay (NCATS).
